PubChem BioAssay (NCATS)
Results filed as inconclusive are left out. The source made the active and inactive calls. Calls follow the shape of the dose curve; as a rule, active = well fitted inhibition curve with a large enough effect; inconclusive = small, poorly fitted or top-dose-only effect; inactive = flat fitted curve, though single readings scatter. Bridge positions count the residues as written; N and C are the ends. Square brackets hold non-standard residues; d marks the D form. Peptide text beside a SMILES is read from it. * marks the point of attachment. ξ: configuration not given here. Octanoyl(6-Me) = CCC(C)CCCCC(=O)*; ξThr(3R) = C[C@@H](O)C(N)C(=O)O; dDab = NCC[C@@H](N)C(=O)O; Dab = NCC[C@H](N)C(=O)O

Each molecule was assayed against Luciferin 4-monooxygenase (Photinus pyralis) (UniProt P08659) (assay: Biochemical firefly luciferase enzyme assay for NPC (AID 624030;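 also: 0% = DMSO and -100% = full luciferase inhibition by PTC124 control; nearly all actives have a fitted effect of over 70% in size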)). Conditions: purified P. pyralis luciferase, luminescence, 5 min; series mostly up to 58.6 µM; activity change, negative = inhibition: at the top concentration.
Text: Charcot-Marie-Tooth-Association [CMTA] National Center for Advancing Translational Sciences [NCATS] Charcot-Marie-Tooth (CMT) disease was first characterized by Jean-Martin Charcot and Pierre Marie in France and, independently, by Howard Henry Tooth in England in 1886. CMT is one of the most common inherited neurological diseases, affecting approximately 1 in 2,500 Americans. […] The most prevalent type of CMT is known as CMT1A and caused by a duplication of the PMP22 gene which leads to over-expression of this protein. PMP22 is a glycosylated intrinsic membrane protein accounting for 2-5% of the myelin protein content, and its over-expression results in demyelination and subsequently axonal loss. A pair of cellular transcription-based assays was developed in the S16 rat Schwann cell lines (Hai, M., et al., 2002) stably transfected with orthogonal reporters - firefly luciferase (Fluc) and beta-lactamase (beta-Lac) - whose expression is driven by an intronic regulatory element of the PMP22 gene (Jones, E.A., et al., 2011) to recapitulate endogenous expression of PMP22. A comprehensive library of approved drugs, the NCGC Pharmaceutical Collection (Huang, R., et al., 2011), was screened in the cross-validating platform of the orthogonal reporter assays to identify drug modulators inhibitory towards PMP22 expression. A set of counter-screens was devised to address non-specific activity of the library. An ATP-dependent CellTiter-Glo assay (developed by Promega Corp) was utilized to control cell viability. In addition, biochemical Fluc enzyme assay was performed to assess direct inhibition of the Fluc enzymatic activity. References Hai, M., Muja, N., DeVries, G.H., Quarles, R.H. and Patel, P.I. Comparative analysis of Schwann cell lines as model systems for myelin gene transcription studies. J Neurosci Res, 2002. 69(4): pp 497-508 Huang, R., Southall, N., Wang, Y., Yasgar A., Shinn P., Jadhav, A. , Nguyen, D.-T. and Austin, C.P., The NCGC pharmaceutical collection: a comprehensive resource of clinically approved drugs enabling repurposing and chemical genomics. Sci Transl Med, 2011. 3(80): p. 80ps16.
Compounds were transferred to the plates in 23nl, and one microliter/well luciferase enzyme-buffer solution (10 nM P. pyralis luciferase and 50 mM Tris Acetate final concentrations) was dispensed yielding a final reaction volume of […]. Luciferase luminescence was measured by a ViewLux plate reader within 5 minutes of enzyme-buffer addition. The % activity was determined by normalizing to the average readings of PTC124 (a positive control) relative to DMSO (0% Activity). The concentration-effect curves were then classified based on curve quality (r2), response magnitude and degree of measured activity.

Luciferin 4-monooxygenase (Photinus pyralis), sequence (P08659 whole entry, looked up): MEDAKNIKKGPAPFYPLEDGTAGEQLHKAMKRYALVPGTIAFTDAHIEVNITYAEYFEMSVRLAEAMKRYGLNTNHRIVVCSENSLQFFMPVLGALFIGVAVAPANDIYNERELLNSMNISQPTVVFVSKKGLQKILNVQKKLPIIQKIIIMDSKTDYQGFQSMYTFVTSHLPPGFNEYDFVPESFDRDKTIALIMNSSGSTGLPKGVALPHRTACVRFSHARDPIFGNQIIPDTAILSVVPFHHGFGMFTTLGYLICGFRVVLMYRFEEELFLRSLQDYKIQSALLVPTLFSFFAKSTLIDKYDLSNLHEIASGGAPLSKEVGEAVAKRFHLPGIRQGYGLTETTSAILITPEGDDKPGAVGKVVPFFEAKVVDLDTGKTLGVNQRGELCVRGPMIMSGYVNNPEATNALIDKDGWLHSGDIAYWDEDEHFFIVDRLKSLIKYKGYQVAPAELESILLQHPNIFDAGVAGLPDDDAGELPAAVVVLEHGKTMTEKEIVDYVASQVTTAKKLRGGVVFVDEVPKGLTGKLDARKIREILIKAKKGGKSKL

Activity change, negative = inhibition, inactive:
CC[C@H](c1ccccc1)c1noc(CCN(CC)CC)n1 -17%, COCC1=C(C(=O)OC(C)OC(=O)OC(C)C)N2C(=O)C(NC(=O)/C(=N\OC)c3csc(N)n3)C2SC1 (stereo not given) 1.77%, CS(=O)(=O)NC(=O)CCC/C=C\C[C@H]1C(=O)C[C@@H](O)[C@@H]1/C=C/[C@@H](O)COc1ccccc1 -3.59%, C[N+](C)(CCOc1ccccc1)Cc1cccs1 (tested in a mixture with another compound) -4.67%, CC[C@H](C)[C@H](NC(=O)[C@H](CO)NC(=O)[C@H](CC(N)=O)NC(=O)[C@H](CC(C)C)NC(=O)[C@H](Cc1ccc(O)cc1)NC(=O)[C@H](CCCCN)NC(=O)[C@H](CCCCN)NC(=O)[C@@H](NC(=O)[C@H](C)NC(=O)[C@H](CCSC)NC(=O)[C@H](CCC(N)=O)NC(=O)[C@H](CCCCN)NC(=O)[C@H](CCCNC(=N)N)NC(=O)[C@H](CC(C)C)NC(=O)[C@H](CCCNC(=N)N)NC(=O)[C@@H](NC(=O)[C@H](Cc1ccc(O)cc1)NC(=O)[C@H](CC(N)=O)NC(=O)[C@H](CC(=O)O)NC(=O)[C@@H](NC(=O)[C@H](Cc1ccccc1)NC(=O)[C@@H](NC(=O)[C@H](C)NC(=O)[C@H](CC(=O)O)NC(=O)[C@H](CO)NC(=O)[C@@H](N)Cc1c[nH]cn1)C(C)C)[C@@H](C)O)[C@@H](C)O)C(C)C)C(=O)N[C@@H](CC(C)C)C(=O)N[C@@H](CC(N)=O)C(=O)O 21.2%, CO[C@@H]1[C@@H](OC2OC(C)C(OC3CC(C)(O)C(O)C(C)O3)C(N(C)C)C2O)[C@@H](CC=O)C[C@@H](C)[C@@H](OC2CCC(N(C)C)C(C)O2)/C=C/C=C/C[C@@H](C)OC(=O)C[C@H]1OC(C)=O (stereo not given in full) -0.0945%, CC(C)=CCC/C(C)=C\CC/C(C)=C\CC/C=C(\C)CC/C=C(\C)CCC=C(C)C 2.76%, CC(C)C[C@@H](NC(=O)[C@@H](COC(C)(C)C)NC(=O)[C@H](Cc1ccc(O)cc1)NC(=O)[C@@H](CO)NC(=O)[C@@H](Cc1c[nH]c2ccccc12)NC(=O)[C@@H](Cc1cnc[nH]1)NC(=O)[C@@H]1CCC(=O)N1)C(=O)N[C@H](CCCN=C(N)N)C(=O)N1CCC[C@H]1C(=O)NNC(N)=O 1.2%, CCC1NC(=O)C(NC(=O)c2ncccc2O)C(C)OC(=O)C(c2ccccc2)NC(=O)C2CC(=O)CCN2C(=O)C(Cc2ccccc2)N(C)C(=O)C2CCCN2C1=O (stereo not given) 0.435%, CC#CC[C@@H](C)[C@@H](O)/C=C/[C@H]1[C@H]2c3cccc(CCCC(=O)O)c3O[C@H]2C[C@@H]1O 1.74%, CC1CC2C3CCC4=CC(=O)C=CC4(C)[C@@]3(F)C(O)CC2(C)[C@@]1(O)C(=O)CCl (stereo not given in full) -4.98%, COc1cc(/C=C/C(=O)O[C@H]2CC[C@]34C[C@]35CC[C@]3(C)[C@@H]([C@H](C)CCC=C(C)C)CC[C@@]3(C)C5CCC4C2(C)C)ccc1O (stereo not given in full) -0.729%, O=C(O)/C=C(/CC(=O)O)C(=O)O -5.89%, CSCCC(NC(=O)[C@H](Cc1c[nH]c2ccccc12)NC(=O)CNC(=O)[C@H](CCSC)NC(=O)[C@H](Cc1ccc(OS(=O)(=O)O)cc1)NC(=O)[C@@H](N)CC(=O)O)C(=O)N[C@@H](CC(=O)O)C(=O)N[C@@H](Cc1ccccc1)C(N)=O (stereo not given in full) -12.5%, O=C1O[C@H]2[C@@H](OC(O)[C@@H]2O)[C@H]1O (stereo not given in full) -3.82%, CC/C=C(/C(=O)N[C@@H]1C(=O)N2C(C(=O)OCOC(=O)C(C)(C)C)=C(COC(N)=O)CS[C@H]12)c1csc(N)n1 -3.85%, NCCCCC(NC(=O)C1CCCN1C(=O)C1CSSCC(N)C(=O)NC(Cc2ccccc2)C(=O)NC(Cc2ccccc2)C(=O)NC(CCC(N)=O)C(=O)NC(CC(N)=O)C(=O)N1)C(=O)NCC(N)=O (stereo not given) (H-CFFQNCPKG-NH2; disulfide 1-6; configuration not given here) 0.329%, CC1(C)SC2C(NC(=O)C(c3ccccc3)S(=O)(=O)O)C(=O)N2C1C(=O)O (stereo not given) -6.08%, CC(C)C[C@H](NC(=O)[C@@H](Cc1c[nH]c2ccccc12)NC(=O)[C@@H](Cc1ccc(O)cc1)NC(=O)[C@@H](CO)NC(=O)[C@@H](Cc1c[nH]c2ccccc12)NC(=O)C(Cc1cnc[nH]1)NC(=O)C1CCC(=O)N1)C(=O)N[C@@H](CCCN=C(N)N)C(=O)N1CCC[C@@H]1C(=O)NCC(N)=O (stereo not given in full) -1.39%, CCC(C)CCCCC(=O)N[C@@H](CCN)C(=O)N[C@H](C(=O)N[C@@H](CCN)C(=O)N[C@H]1CCNC(=O)C([C@@H](C)O)NC(=O)[C@@H](CCN)NC(=O)[C@H](CCN)NC(=O)[C@H](CC(C)C)NC(=O)[C@@H](CC(C)C)NC(=O)[C@H](CCN)NC1=O)[C@@H](C)O (stereo partly drawn) ({Octanoyl(6-Me)}-[Dab]T[Dab][Dab][Dab][dL]L[Dab][dDab][ξThr(3R)]; lactam 4-C) 11.7%, CO[C@@]1(NC(=O)CSC(F)F)C(=O)N2C(C(=O)O)=C(CSc3nnnn3CCO)CO[C@@H]21 -8.43%, CC(=O)O[C@@H]1C(=O)O[C@H]2[C@@H]1OC(=O)[C@@H]2OC(C)=O -14.5%, CO/N=C1\C[C@]2(C[C@@H]3C[C@H](C/C=C(/C)C[C@@H](C)/C=C\C=C4\CO[C@@H]5[C@@H](O)C(C)=C[C@@H](C(=O)O3)[C@]45O)O2)O[C@@H](/C(C)=C/C(C)C)[C@H]1C -2.95%, CO/N=C1/CC2(CC3CC(C/C=C(/C)CC(C)/C=C\C=C4\COC5C(O)C(C)=CC(C(=O)O3)C45O)O2)OC(/C(C)=C/C(C)C)C1C (stereo not given) -0.66%, CNCC(=O)NC(CCCN=C(N)N)C(=O)NC(C(=O)NC(Cc1ccc(O)cc1)C(=O)NC(C(=O)NC(Cc1cnc[nH]1)C(=O)N1CCCC1C(=O)NC(C)C(=O)O)C(C)C)C(C)C (stereo not given) 3.38%, CCC[C@]1(CCc2ccccc2)CC(O)=C([C@H](CC)c2cccc(NS(=O)(=O)c3ccc(C(F)(F)F)cn3)c2)C(=O)O1 -12.4%, CC1(C)C(C(=O)O)N2C(=O)CC2S1(=O)=O (stereo not given) 2.81%, CCCCC(=O)OCC(=O)[C@H]1[C@H](C)C[C@@H]2[C@@H]3C[C@@H](F)C4=CC(=O)C=C[C@]4(C)[C@@]3(F)[C@@H](O)C[C@@]21C -2.37%, O=P(O)(O)OC[C@@H](O)CO -6.86%, COCC1=C(C(=O)OC(C)OC(=O)OC(C)C)N2C(=O)C(NC(=O)/C(=N/OC)c3csc(N)n3)[C@H]2SC1 (stereo not given in full) -5.44%, CCCCC/C=C/C/C=C/CCCCCCCC(=O)NC(C)c1ccccc1 (stereo not given) -0.61%, COc1cc2c(cc1OC)[C@@H](Cc1cc(OC)c(OC)c(OC)c1)[N@+](C)(CCCOC(=O)CC/C=C/CCC(=O)OCCC[N@+]1(C)CCc3cc(OC)c(OC)cc3[C@H]1Cc1cc(OC)c(OC)c(OC)c1)CC2 4.86%, O=CC(O)C(O)C(O)C(O)CO (stereo not given) -0.114%, [2H]c1c([2H])c([2H])c2c([nH]c(=S)n2C2CCN(CCCC(=O)c3ccc(F)cc3)CC2)c1[2H] -10.2%, C#C[C@@]1(OC(C)=O)CC[C@H]2[C@@H]3CCC4=CC(=O)CC[C@@H]4[C@H]3CC[C@@]21C 0.854%, C[N+]1(C)C2CCC1CC(OC(=O)C(O)c1ccccc1)C2 (stereo not given) 1.26%, CC(C)(S)C(=O)N[C@H](CS)C(=O)O -0.889%, Cc1cccc(C)c1N(CCCc1cccnc1)C(=O)[C@@H](C)N 0.23%, CC(=O)OCC(=O)[C@@]1(O)CCC2C3CCC4=CC(=O)CC[C@]4(C)C3=CC[C@@]21C (stereo not given in full) -3.53%

Potency, inactive:
NC(=O)CCC1NC(=O)C(Cc2ccccc2)NC(=O)C(Cc2ccc(O)cc2)NC(=O)CCSSCC(C(=O)N2CCCC2C(=O)NC(CCCN=C(N)N)C(=O)NCC(N)=O)NC(=O)C(CC(N)=O)NC1=O (stereo not given)
